A selection: hits, their analogues and other compounds. The true share with any hit is near 3.2%.
Mtb FBA inh = inhibitors of M. tuberculosis fructose-bisphosphate aldolase. purified M. tuberculosis FBA, fluorescence read-out. inhibition, % at 1 µM. 360,000 tested, 2.3% active. P9WQA3;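 further: 0% = vehicle and 100% = reference inhibitor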
SSB-PriA inh = blocks PriA binding to SSB C-terminal tail; AlphaScreen SSBct-PriA binding, biotinylated peptide; 430,000 tested, 0.6% active; inhibition, % at 33 µM; in the data active means inhibition mostly above about 37%, no sharp cut-off; inactive means mostly below about 20%;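 further: plate controls were negative control peptide for no effect and reference peptide for full effect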
UGM FP inh = blocks M. tuberculosis UGM enzyme; P9WIQ1; purified UGM, fluorescence polarization probe displacement; inhibition, % at 10 µM; 320,000 tested, 0.06% active; in the data active means inhibition above about 10%, passing the limit was not always enough
Mtb betalactam = beta-lactam sensitization of Mtb H37Rv | 330,000 tested, 0.27% active | M. tuberculosis H37Rv growth with meropenem, percent inhibition | AID 434955 | inhibition, % at 25 µM; call rule not given here;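 further: growth measured after seven days incubation then overnight dye step; 0% = bacteria only wells and 100% = bacteria with antibiotic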
GDH-TPI counter-1 = inhibits GDH-TPI coupling enzymes, artifact for Mtb FBA screen. GDH-TPI coupled enzyme counterscreen, NADH absorbance. inhibition, % at 4.8 µM. 360,000 tested, 1.2% active. AID 588335; in the data active means inhibition above about 30%;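 further: 0% = DMSO wells and 100% = wells lacking the enzyme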
Rv3671c inh = Rv3671c (M. tuberculosis) protease inhibition | P9WHR9 | inhibition, % at 5.96 µM | 320,000 tested, 0.048% active; in the data active means inhibition above about 38%;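 further: extracellular domain of Rv3671c used as enzyme; 0% = enzyme with DMSO and 100% = no enzyme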
Target sequence (P9WHR9 whole entry, looked up, the tested form may be a part): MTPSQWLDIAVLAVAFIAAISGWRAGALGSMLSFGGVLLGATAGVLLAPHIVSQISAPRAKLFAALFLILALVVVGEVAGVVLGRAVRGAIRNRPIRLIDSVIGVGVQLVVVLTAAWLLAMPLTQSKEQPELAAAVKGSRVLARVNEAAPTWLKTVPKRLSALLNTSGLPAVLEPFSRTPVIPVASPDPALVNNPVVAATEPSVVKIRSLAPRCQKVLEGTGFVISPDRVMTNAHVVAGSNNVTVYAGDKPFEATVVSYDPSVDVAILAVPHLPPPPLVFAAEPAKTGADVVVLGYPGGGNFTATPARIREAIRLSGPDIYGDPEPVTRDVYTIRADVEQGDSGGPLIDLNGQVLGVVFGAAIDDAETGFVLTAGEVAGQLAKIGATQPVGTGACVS
Mtb FBA confirm = Mtb FBA inhibition, confirmed; 5,600 tested, 78% active; purified M. tuberculosis FBA, fluorescence read-out; inhibition, % at 1 µM; shares compounds with Mtb FBA inh; AID 651616;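 further: 0% = vehicle wells and 100% = reference inhibitor wells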
GDH-TPI counter-2 = inhibits GDH-TPI coupling enzymes, flagging Mtb FBA hits. shares compounds with Mtb FBA inh. GDH-TPI coupled enzyme counterscreen, fluorescence. inhibition, % at 1 µM. 5,600 tested, 81% active. AID 652141; in the data active means inhibition above about 10%
Starred values were filed as active, the others as inactive; x = no result shown; + = active, no number. Unless noted, no stated cut-off is given here; in the data, active means inhibition above about 27%; inactive means the rest.

SMILES	Mtb FBA inh	SSB-PriA inh	UGM FP inh	Mtb betalactam	GDH-TPI counter-1	Rv3671c inh	Mtb FBA confirm	GDH-TPI counter-2
Cc1ccc(-n2cccc2C=Nn2cnnc2)cc1Cl	x	2.6	x	x	x	x	x	x
Cc1ccc(C(=O)NN=C/C=C/c2ccccc2)o1	x	-6.4	x	x	x	x	x	x
OCc1ccccc1-c1nc(NCC2CC2)nc2ccsc12	71.6*	x	x	x	10.2	x	63.1*	55.1*
COc1ccc2[nH]c3c(=O)n(N)c(=O)[nH]c3c2c1	107.1*	-14.9	1.7	4.7	14.0	x	33.0*	31.0*
O=C(NCc1ccc2c(c1)OCO2)C(=O)Nc1ccncc1	x	-17.0	x	x	x	x	x	x
O=S(=O)(Nc1cccc(-c2cn3cccnc3n2)c1)c1ccc(F)cc1	37.9*	1.6	-1.4	-4.1	26.9	4.2	83.4*	80.6*
Cc1cc(C)n(-c2ncc(NC(=O)C3CCCO3)cn2)n1 (stereo not drawn)	x	0.0	x	x	x	x	x	x
O=C(c1cc(-c2ccco2)on1)N1CCN(C(=O)C2CC2c2ccccc2)CC1 (stereo not drawn)	x	-12.0	x	x	x	x	x	x
O=C(c1cc(-c2ccc(F)cc2)n[nH]1)N1CCN(Cc2csc(-c3ccccc3)n2)CC1	x	7.0	x	x	x	x	x	x
CCOC(=O)C1CCCN(C(=O)c2ccc3nc(-c4ccc(OC)c(OC)c4)c(-c4ccc(OC)c(OC)c4)nc3c2)C1 (stereo not drawn)	-1.9	-20.9	-1.8	0.4	5.1	-4.8	x	x
COc1ccc2oc(-c3ccncc3)cc(=O)c2c1	30.4*	-8.7	x	x	5.3	x	+	+
COc1ccccc1N1CCN(C(=O)c2cc3c(=O)n4cccc(C)c4nc3s2)CC1	41.4*	-5.5	0.4	2.1	14.9	-7.5	+	180.3*
O=C(NCCn1ccc(-c2ccncc2)n1)NCc1ccc(Cl)cc1	x	-11.0	x	x	x	x	x	x
COc1ccc2ncc(S(=O)(=O)c3ccc(Cl)cc3)c(NCc3ccccc3)c2c1	x	-11.0	x	x	x	x	x	x
Cc1nc2c3cnn(-c4ccc(C)c(C)c4)c3ncn2n1	38.1*	0.0	0.1	92.5	6.6	-14.8	118.6*	96.0*
c1ccc(-c2nc(-c3cccs3)[nH]c2-c2ccccc2)cc1	63.1*	-7.8	0.1	-4.3	17.9	3.7	+	177.8*
CC(=O)C(C)Oc1ccc2c3c(c(=O)oc2c1C)CCCC3 (stereo not drawn)	60.9*	-16.3	-0.8	98.8	15.9	-3.0	87.6*	69.8*
N#Cc1nc(-c2ccco2)oc1NCCN1CCOCC1	25.8	-6.3	-2.2	-3.6	7.4	2.2	x	x
C=CCNC(=O)/C(=C\c1ccco1)NC(=O)c1ccco1	58.9*	-4.4	0.5	1.4	14.4	0.7	81.0*	71.6*
COC(=O)c1ccc(Nc2nnc(C(C)(C)C)c(=O)n2N)cc1	x	-2.0	x	x	x	x	x	x
COCc1nc2ccccc2n1C(C)C	x	0.0	x	x	x	x	x	x
CC(C)C(=O)Nc1ccc(-c2nnc(-c3ccccc3)o2)cc1	33.1*	-13.2	-2.7	5.1	-0.7	x	47.2*	35.5*
CSc1ccc(/C=C(\C(=O)O)c2ccc(S(=O)(=O)N3CCCCC3)s2)cc1	37.4*	4.9	1.3	2.9	29.1	-1.8	1.2	-5.1
C[C@@H]1C(c2ccc(F)cc2)=NN(c2ccccc2)[C@H]1C(=O)N1CCOC1=O	1.6	-40.1	x	x	20.0	x	x	x
CCOC(=O)C1=C(C)NC2=C(C(=O)CC(C)(C)C2)C1c1cccc(C)n1 (stereo not drawn)	37.5*	-6.9	2.1	2.3	-3.6	-5.0	174.3*	159.2*
SMILES	Mtb FBA inh	SSB-PriA inh	UGM FP inh	Mtb betalactam	GDH-TPI counter-1	Rv3671c inh	Mtb FBA confirm	GDH-TPI counter-2
O=S(=O)(Nc1cccc(-c2cn3cccnc3n2)c1)c1ccccc1	75.1*	-1.5	0.2	-5.6	14.8	-3.4	66.3*	46.9*
Cn1c(/C(C#N)=C/c2ccc(Br)cc2)nc2ccccc21	x	-13.0	x	x	x	x	x	x
COc1ccccc1COc1cc(NC(=O)CCc2c(C)noc2C)ncn1	x	-9.0	x	x	x	x	x	x
CC(C)=CCOc1ccc2c(C)c(CCC(=O)N3C[C@H]4C[C@@H](C3)c3cccc(=O)n3C4)c(=O)oc2c1C	82.3*	x	x	x	10.4	x	101.6*	92.1*
O=C(Nc1nccs1)c1cc2c(s1)-c1ccccc1OC2	28.4*	-21.1	0.5	3.4	27.2	-18.6	141.9*	116.1*
CCOC(=O)c1cc2c(=O)n3ccccc3nc2n(CC2CCCO2)c1=NC(=O)c1ccc(Br)cc1 (stereo not drawn)	x	-6.0	x	x	x	x	x	x
COc1ccc(CCNc2cc(C)nc3c(-c4ccc(Cl)cc4)cnn23)cc1OC	33.9*	-4.0	-1.8	87.4	4.7	3.9	41.8*	34.0*
C#CCn1c(=NC(=O)C2CCN(S(=O)(=O)c3ccc(Cl)s3)CC2)sc2cc3c(cc21)OCO3	x	-2.0	x	x	x	x	x	x
CC(C)Cn1c(N)c(C(=O)NCCN2CCOCC2)c2nc3ccccc3nc21	110.0*	-13.8	-0.2	18.4	22.5	-2.3	76.8*	73.0*
CCCCN(C)CCNC(=O)c1cc2c(-c3cccc(OC)c3)nn(C)c2s1	41.5*	-3.6	-2.7	-2.6	20.0	-8.1	46.5*	27.4*
CSc1nc(SCC(=O)NCC2CCCO2)c2c3c(sc2n1)CN(C)CC3 (stereo not drawn)	x	9.1	3.1	-4.1	x	-5.5	x	x
COc1ccccc1/C=C/C=NNC(=O)c1ccccn1	x	-6.0	x	x	x	x	x	x
O=C(NCCCN1CCOCC1)c1ccc(CNS(=O)(=O)c2ccc(F)cc2)cc1	2.3	-10.1	-0.6	-4.1	11.4	5.8	x	x
O=C(Oc1c(Cl)cc(Cl)c2cccnc12)c1cccc([N+](=O)[O-])c1	-2.1	29.8	-1.0	98.0	1.9	6.7	x	x
COC(=O)c1ccc(NC(=S)NC2CC3CCC2C3)cc1 (stereo not drawn)	37.1*	-8.3	-1.9	77.2	-4.5	-5.9	85.8*	64.5*
O=C(O)Cc1cncnc1	x	-15.0	x	x	x	x	x	x
N#CC1=C(N)Oc2c(ccc3cccnc23)C1c1cccnc1 (stereo not drawn)	40.8*	88.2*	1.7	-2.8	13.6	6.6	-0.5	-9.4
NC(=NOC(=O)Nc1ccccc1)c1ccno1	x	-11.4	x	x	x	x	x	x
O=C(O)c1cc(Cl)c2ccccc2c1O	40.4*	-4.6	0.2	-7.2	2.2	1.4	49.7*	44.2*
c1ccc(-c2oc3ncnc(NCCCN4CCOCC4)c3c2-c2ccccc2)cc1	48.1*	11.0	-0.4	62.6	22.2	-11.0	-3.3	-1.1
Cc1csc2ncc(C(=O)NCc3ccccc3Cl)c(=O)n12	49.0*	3.0	0.4	3.3	11.1	1.0	107.2*	112.1*
COc1ccc(/C=C2\Oc3cc(OCC(=O)N4CC(O)C[C@H]4C(=O)O)ccc3C2=O)c(OC)c1OC (stereo partly drawn)	-1.0	-4.3	3.7	1.5	24.5	-1.9	x	x
COc1cc(C(=O)NCCCNc2nc3c(C)cc(C)cc3cc2C#N)cc(OC)c1OC	15.3	-9.4	3.5	9.4	-3.8	-3.2	x	x
CCNC(=S)Nc1ccc2c(c1)c(=O)n(C)n2-c1cc(C)cc(C)c1	8.5	x	x	x	12.8	x	x	x
CCOc1ccc(NC(=Nc2nc(C)cc(C)n2)NC(=O)CC)cc1	x	-9.4	x	x	x	x	x	x

Source: PubChem BioAssay
